Laboratory results published in ChEMBL document CHEMBL4888484, “Replenishing the malaria drug discovery pipeline: Screening and hit evaluation of the MMV Hit Generation Library 1 (HGL1) against asexual blood stage Plasmodium falciparum ,using a nano luciferase reporter read-out” (2022).
Out of some 4,800 compounds screened, about 410 (8.5%) showed an effect of 50% or more. The full list was thinned out, with strong results kept by preference.

system: Plasmodium falciparum; experiment: Confirmatory screen in NF54 pLDH assay, in single point, at 2uM, 72h; assay type: functional, Erythrocyte; details: timepoint 72 hour

Structure (SMILES)	% Inhibition [%]
O=c1[nH]c2ccccc2nc1-c1cc(Br)ccc1NS(=O)(=O)c1cccc2nsnc12	3
O=c1c2cc(F)c(F)cc2ncn1C[C@@H](O)CC1CCCC1	9
O=C(c1cn[nH]c1-c1ccccc1)N1CCCCCC1	1
CCOC(=O)CNc1ccc(F)c(Cl)c1	-3
Cn1c(=O)c2c(ncn2CC(=O)N(Cc2ccccc2)C2CC2)n(C)c1=O	2
O=C(Nc1ccn(Cc2cccnc2)n1)c1ccc(-c2ccccc2F)o1	6
O=C(Nc1cnc2ccccc2c1)c1ccccc1C(=O)c1ccc(F)cc1	94
O=C1OC2(c3ccccc31)C(c1ccccc1)CC(=O)N2Cc1ccccc1 (stereo not drawn)	-21
COc1ccccc1C1CC1c1nc(CC(=O)NC2CCCC2)no1 (stereo not drawn)	-5
CN(C)CCCNCc1ccccc1F	10
CC(C)c1ccc(N2C(=O)[C@H](CC(=O)N3CCN(C)CC3)N=C2O)cc1	9
CCC(CC)(NCC(=O)NC1CC1)c1ccc(Cl)cc1	-1
CCCn1c(C)cnc1C1CN(S(=O)(=O)c2cc(Cl)ccc2Cl)C1	6
Cc1oc(-c2ccn[nH]2)cc1S(=O)(=O)Nc1cccc(Cl)c1	4
c1ccc(CNc2ncnc3c2cnn3-c2ccccn2)cc1	7
Cc1ccccc1C(=O)Cc1ncc[nH]1	53
CCOc1cc(Cl)ccc1C(=O)NC1CCN(C[C@H]2CCOC2)CC1	5
CO/N=C(\Nc1cc(C)ccc1C)c1nonc1N	16
Cc1c(C(=O)NC2CC2)cc(-c2ccccc2)n1C	6
CCCOc1cc(=O)c(C(=O)N2CCCC2)nn1-c1ccc(C)cc1	0
O=C(c1cc(-c2ccncc2)on1)N1CCOC2(CCCCCC2)C1	8
C#CCN(CCCc1ccccc1C)[C@H]1CCS(=O)(=O)C1	-23
COc1ccc([C@@H]2c3[nH]c4ccc(OC)cc4c3CCN2C(=O)NCc2ccc(F)cc2)cc1	4
O=C(Nc1ccc2c(c1)c1cc(Br)ccc1n2Cc1ccccc1)c1ccccc1	6
Cc1ccc(NC(=O)Nc2c(C3=CCCCC3)c(C)nn2C)cc1C	-13

Structure (SMILES)	% Inhibition [%]
CCC(C(=O)Nc1ccc2c(c1)CN(CCc1ccc(OC)c(OC)c1)C(=O)C(C)O2)c1ccccc1 (stereo not drawn)	100
Oc1cc(CC[C@H]2CCCCN2)cc(-c2cnc3ccccc3n2)c1	80
Fc1ccc(C2=C[C@@H](c3ccc(Cl)cc3)N3N=C(c4ccc(Cl)cc4)NC3=N2)cc1	97
CN(C)c1ccc(-c2nc(C(F)(F)F)cc(C(F)(F)C(F)(F)F)n2)cc1	5
COc1cc([C@H]2CC(=O)Nc3c2cnn3C)ccc1OCc1ccccc1	-8
CO[C@H]1CCOC2(CCN(C(=O)c3ccccc3F)CC2)C1	9
O=C(c1cccc2cc[nH]c12)N(CC1CC1)C1CC1	12
CC(C(=O)Nc1nccs1)N1CCCC(c2ccn[nH]2)C1 (stereo not drawn)	45
CN(C)CC(O)COc1ccc(S(=O)(=O)c2ccc(OCC(O)CN(C)C)c(Cl)c2)cc1Cl (stereo not drawn)	61
CCCCCC1CCC(c2ccc(-c3ccc(CC)cn3)cc2F)CC1 (stereo not drawn)	7
O=C(CN1CCN(Cc2cccc(Cl)c2)C1=O)N1CCN(c2ccccc2)CC1	4
CC(C)O[C@@H]1CCN(C[C@H](O)c2ccc(C(F)(F)F)cc2)C1	42
COc1ccccc1C(=O)NC1=C(C)Nc2ncnn2[C@H]1c1c[nH]c2ccccc12	-5
Cc1ccnc(-n2nccc2NC(=O)[C@H](C)Oc2ccccc2)c1	0
Cc1ccc2nc(-c3cc4ccccc4o3)cn2c1	52
COc1ccc(N(C)S(=O)(=O)c2ccsc2-c2nc(-c3cccnc3)no2)cc1Cl	-2
O=C(Nc1ccc(N2CCCC2)c(F)c1)C(=O)Nc1ccon1	-13
CCOc1c(CNC[C@H](C)O)cc(Br)cc1OC	5
O=C1CN(C(=O)C2CC2c2ccccc2C(F)(F)F)CCN1 (stereo not drawn)	-4
Cc1ccc(C)c(NC(=O)CC(=O)O)c1	-8
COc1ccccc1N(Cc1ccccc1)C1=NC(=[N+](Cc2ccccc2)c2ccccc2OC)c2ccccc21	67
c1ccc(-c2ccccc2NCn2nnc3ccccc32)cc1	-9
Cc1ccc(NC(=O)Cn2c(C)cc(=O)c3sccc32)cc1Cl	-2
C[C@H](c1ccccc1)N1C(=O)[C@@H]2CN(C(=O)CC(C)(C)C)CCN2C1=O	-13
CCCc1cc(-c2nc(-c3ccc(-n4nc(C)cc4N)cc3)no2)n(C)n1	88

Structure (SMILES)	% Inhibition [%]
COc1ccccc1-n1c(=O)[nH]c2nc(N3CCN(c4ccccn4)CC3)ncc2c1=O	3
CC(=O)N(CCN1CCOCC1)[C@H]1CCN(S(=O)(=O)c2cccc(Cl)c2)C1	9
CCOc1cc(Cl)c(Cl)c(C#N)c1OC(C)=O	6
COCc1nsc(N2CCC(c3c(F)cccc3F)CC2)n1	7
CN1CCN(C2(CNc3ccnc4ccccc34)CCCC2)CC1	98
O=C1c2ccccc2C(=O)N1CCc1csc(Cn2cncn2)n1	10
Cc1ccc(Oc2cc(C#N)c(C#N)cc2N2CCOCC2)cc1C	-9
COc1cccc(NC(=O)Cn2c(C)ccc(NS(=O)(=O)c3ccc(C)cc3)c2=O)c1	59
O=C(NCC1(Cc2ccccc2)CCC1)N(CCO)C1CC1	-1
COc1ccc(Cl)cc1C(=O)N(C1CCOCC1)[C@H]1CCCN(S(C)(=O)=O)C1	-12
Nc1nc(Cc2ccccc2)c(Br)c(=O)[nH]1	5
COc1cc(CN(C)[C@H]2CCc3nnc(C4CCOCC4)n3CC2)cc(OC)c1	1
CC1(C)COC(=O)[C@H]1OCN1CCCC1=O	-7
CN(Cc1ccccc1)C(=O)C[C@H]1CCN(C(=O)NC2CCCC2)C1	2
Cc1nn(C(C)(C)C)c2nc(C3CC3)cc(C(=O)N(C)c3ccccc3)c12	87
COc1ccc(CC(=O)NCCOCCO)cc1	8
Cc1ccc(NC(=O)c2c(C)nc3sc(C(=O)NCc4ccccc4)c(N)c3c2-c2cccs2)c(C)c1	11
C[C@H](C(=O)Nc1nccn2ccnc12)c1ccccc1	3
COc1ccc2nc(C(F)(F)F)nc(N3CCNC(=O)CCN(C(=O)C(F)=C4CCCC4)CC3)c2c1	14
C=CCNC(=NC)NC1CCN(c2cc(OC)cc(OC)c2)CC1	7
Cc1ccc(S(=O)(=O)Nc2cccc(-c3csc(C)n3)c2)cc1	10
COc1ccc(NC(=O)c2cc3c(C)nn(-c4ccccc4)c3s2)cn1	9
O=C(NCCOc1cccc(F)c1)c1cccnc1NC1CCCC1	1
Fc1ccccc1N1CCN(C2CCN(Cc3c[nH]c4ccccc34)CC2)CC1	33
Cc1cnccc1NCCNC1CCN(c2ccc3c(c2)CCC3)CC1	77

Structure (SMILES)	% Inhibition [%]
COc1ccccc1-n1c(=O)n(C2CCCC2)c(=O)c2c1ncn2Cc1ccccc1Cl	34
Cc1cc2nnc(-c3nc4ccccc4[nH]3)c(N)n2n1	-2
O=c1[nH]c2cc3c(cc2c(=O)n1Cc1nc(-c2ccc(Cl)cc2)no1)OCO3	9
CCCn1ccnc1-c1cn(Cc2cc3ccccc3[nH]2)nn1	54
COc1cccc(NC(=O)c2ccc3c(c2)N(C)[C@@H]2CCCCCN2C3=O)c1	9
Cn1nccc1/C=C1\CC2C3CCc4cc(O)ccc4C3CCC2(C)C1O (stereo not drawn)	47
C[C@H](NC(c1ccccc1)c1ccccc1)c1nnc(-c2cccs2)o1	7
CCC1(CC)CCC(NC(=O)[C@@H]2CCCCC(=O)N2)CC1	-14
O=C(c1ccccc1)C1C(c2ccccc2)N1C(=O)c1ccc(Cl)cc1Cl (stereo not drawn)	6
Brc1ccc2c(c1)C1CCCCC1N2 (stereo not drawn)	9
CCn1nccc1C(=O)NC1CCN(c2nnc3ccc(Cl)cn23)CC1	10
O=C1[C@H](c2cccnc2)N(CCCc2ccccc2)C(=O)CN1c1ccccc1	-15
O=C(Nc1ccc2c(c1)OCO2)c1c(-c2ccc(Cl)cc2)nc2n1CCS2(=O)=O	6
Cc1ccc(C(=O)C[n+]2cc(-c3ccc(Br)cc3)n(C)c2N)cc1	-16
CCc1sc(N(C(=O)CCc2ccccc2)c2ccc(C)cc2C)nc1-c1ccc(OC)cc1	9
Cc1nc([C@@H](NC(=O)c2cc(Cl)cn2C)c2cnn(C)c2)no1	-10
CNC(=O)C(=O)Nc1ccccc1C(F)(F)F	9
N[C@H]1C[C@H](c2cc(NCCCc3cccnc3)nc(C3CC3)n2)C1	77
CCc1ccc(NC(=O)Cn2c(=O)ncc3cc(S(=O)(=O)N4CCCC[C@@H]4C)ccc32)cc1	11
Cc1ccc(NC(=O)c2c(C)nc3sc(C(=O)NCc4ccccc4)c(N)c3c2-c2ccccc2Cl)c(C)c1	87
Cc1nc2cccnc2n1-c1cc(C(=O)NCC[C@H](C)N2CCCC2)ccc1Cl	8
CCOc1ccc(CN2CC[C@H](Nc3ncccn3)[C@@H](O)C2)cc1Cl	-18
O=C(CN1CCOC2CCCCC21)N1CCOC2CCCCC21 (stereo not drawn)	-9
